The results in this text go back to PubChem BioAssay (Tox21).

Where “and” joins values, the source holds several entries; their conditions need not be identical. Equal values may be shown once. Inconclusive results are not listed. Calls of active or inactive are those of the source. Unless noted, calls follow the shape of the dose curve; as a rule, active = well fitted curve in the direction sought with a large enough effect in the repeat runs; inconclusive = weak or mixed curves; inactive = no such curve, though single readings can be large; an effect the other way counts as inactive or inconclusive.

Test [1] is described as follows: qHTS assay to identify small molecule antagonists of the androgen receptor (AR) signaling pathway using the MDA cell line in the presence of 0.5 nM R1881 - cell viability counter screen (AID 1259242). Also: nearly all actives have a fitted effect of over 45% in size. Also: potency is read from the fitted curve at half-maximal effect. The method in brief:
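Viability of MDA-kb2 cells was multiplexed with the luciferase AR readout; after 16 hr with compounds and R1881 at 0.5 nM final, CellTiter-Fluor fluorescence was recorded.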
(In general: In qHTS, concentration-response curves come from the screen itself.)

Test [2] can be described thus: qHTS assay to identify small molecule HDAC inhibitors (AID 1259364).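 Also: wild-type HCT-116 cells with endogenous class I/II HDAC activity; top concentration of the series differs between compounds; nearly all actives have a fitted effect of over 45% in size.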 The method in brief: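 Read-out: luminescence of HDAC-Glo I/II reagent, 30 min RT, reflecting class I/II deacetylase activity in whole HCT-116 cells pre-exposed 2 h to DMSO-dissolved compounds.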
Test [3] is described as follows: qHTS assay to identify small molecule HDAC inhibitors - cell viability counter screen (AID 1259365). Also: series mostly up to about 92 µM; nearly all actives have a fitted effect of over 50% in size. The procedure, abridged:
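To flag cytotoxic hits, 1,500 wild-type HCT-116 cells per well, plated the day before, receive test compounds for 2hr at 37 C before CellTiter-Glo reagent and a luminescence read.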

The nature of test [4]: qHTS assay to identify small molecule agonists of the sonic hedgehog signaling (Shh) pathway - cell viability counter screen (AID 1259366). Also: nearly all actives have a fitted effect of over 50% in size. Also: potency is read from the fitted curve at half-maximal effect. The procedure, abridged:
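Fluorescence from CellTiter-Fluor reports live cells in this counter screen. NIH/3T3-derived Gli1-Luc reporter cells receive test compounds for 24hr at 37C; reagent goes in at 23hr.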

Test [5] in a line: qHTS assay to identify small molecule antagonists of the sonic hedgehog signaling (Shh) pathway - cell viability counter screen (AID 1259367). Also: nearly all actives have a fitted effect of over 55% in size. Also: potency is read from the fitted curve at half-maximal effect. The method in brief: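 Using CellTiter-Fluor, viability of Gli1-Luc reporter 3T3 cells is read by fluorescence in the wells used for the Shh luciferase assay. Treatment lasts 23 hr with conditioned medium, then reagent 1 hr at 37C.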
Test [6] in a line: qHTS assay to identify small molecule agonists of the sonic hedgehog signaling (Shh) pathway (AID 1259368; calls by dose curve;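 also: NIH/3T3-derived 3T3Gli1-Luc cells carrying a stable Gli1-driven firefly luciferase reporter; series mostly up to about 92 µM; nearly all actives have a fitted effect of over 15% in size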). The procedure, abridged: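 A Gli1 transcriptional response element controlled firefly luciferase in 3T3Gli1-Luc cells. Compounds and a positive control were added 4 hr after plating, and cells were incubated a further 24 hr at 37 C before luminescence detection.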
Test [7] in a line: qHTS assay to identify small molecule antagonists of the sonic hedgehog signaling (Shh) pathway (AID 1259369; calls by dose curve; also: nearly all actives have a fitted effect of over 45% in size; also: potency is read from the fitted curve at half-maximal effect). The method in brief: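 For antagonist detection, the reporter line received test compounds together with conditioned medium, incubated 24hr at 37 C, 5% CO2, then luminescence was recorded following 30min room-temperature luciferase reagent incubation.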
The nature of test [8]: qHTS assay to identify small molecule agonists of the androgen receptor (AR) signaling pathway in the presence of an antagonist - cell viability counter screen (AID 1259379). Also: nearly all actives have a fitted effect of over 25% in size. Also: potency is read from the fitted curve at half-maximal effect. The procedure, abridged:
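Seed MDA-kb2 at 3,000 cells/well; incubate 5 hr, 37C, 0% CO2. Add nilutamide to 3.0uM final, then pin compounds at 15 concentrations. Incubate 16 hr. Add CellTiter-Fluor at 15 hr, read fluorescence after 1 hr.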

Test [9] is described as follows: qHTS assay to identify small molecule agonists of the estrogen receptor beta (ER-beta) signaling pathway - cell viability counter screen (AID 1259380). Also: nearly all actives have a fitted effect of over 30% in size. Also: potency is read from the fitted curve at half-maximal effect. The procedure, abridged: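 CellTiter-Glo read, 30 min RT, same wells as bla assay; cells ER-beta-UAS-bla HEK293T; 16 hr compound, 37C; medium 2% charcoal-stripped FBS.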
The nature of test [10]: qHTS assay to identify small molecule agonists of the estrogen receptor alpha (ER-alpha) signaling pathway in the presence of an antagonist - cell viability counter screen (AID 1259386).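 Also: cells exposed to compounds for 22 h at 37 °C before the viability read; nearly all actives have a fitted effect of over 30% in size.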 Also: potency is read from the fitted curve at half-maximal effect. The procedure, abridged: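 Viability counter screen using VM7Luc4E2 (full-length ER-alpha, four ERE-luciferase). The cells were treated with compounds alongside ICI-182,780 10.0nM for 22hr, and live-cell protease fluorescence was quantified with CellTiter-Fluor.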

In test [11] the target is Estrogen receptor beta (Homo sapiens) (UniProt Q92731). The test is described as follows: qHTS assay to identify small molecule agonists of the estrogen receptor beta (ER-beta) signaling pathway (AID 1259377; active = well fitted activation curve with a large enough effect in the signal ratio in the repeat runs, not every such curve was filed as active; the % refers to the signal ratio). The procedure, abridged: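 Screening used GripTite ER-beta-UAS-bla cells held in 2% charcoal-stripped FBS medium. After overnight (16 hr) compound incubation at 37C, beta-lactamase activity was detected with a FRET substrate by fluorescence.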

The target is the same in test [12]. Put plainly: qHTS assay to identify small molecule antagonists of the estrogen receptor beta (ER-beta) signaling pathway (AID 1259378; active = well fitted inhibition curve with a large enough effect in the signal ratio in the repeat runs, not every such curve was filed as active; the % refers to the signal ratio; also: potency is read from the fitted curve at half-maximal effect). The method in brief:
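Antagonist mode: compounds added to beta-lactamase reporter HEK293T ER-beta-UAS cells stimulated with E2 (1nM final), 16 hr at 37C. LiveBLAzer B/G FRET substrate, 2 hours room temperature, fluorescence read-out.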

Test [13] is described as follows: qHTS assay to identify small molecule antagonists of the estrogen receptor beta (ER-beta) signaling pathway - cell viability counter screen (AID 1259382). Also: nearly all actives have a fitted effect of over 55% in size. Also: potency is read from the fitted curve at half-maximal effect. The procedure, abridged:
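In this multiplexed counter screen, cells were seeded at 2,000 per well in medium with 2% charcoal-stripped FBS and incubated 6 hr before compound and 1nM final E2 were added. Sixteen hours later, ATP-based luminescence reported viability.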

Test [14] can be described thus: qHTS assay to identify small molecule agonists or antagonists of the thyroid stimulating hormone receptor (TSHR) signaling pathway - wild type cell line counter screen (AID 1259384; calls by dose curve). The procedure, abridged: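 Counter screen in untransfected Hek293: compounds (15-point titration, triplicate) plus phosphodiesterase inhibitor Ro20-1724 added after 18 h plating; 30 min RT. Intracellular cAMP via competitive d2/cryptate immunoassay, 1 h incubation.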

Test [15] deals with Thyrotropin receptor (Homo sapiens) (UniProt P16473). The test is described as follows: qHTS assay to identify small molecule antagonists of the thyroid stimulating hormone receptor (TSHR) signaling pathway (AID 1259385; calls by dose curve; also: nearly all actives have a fitted effect of over 20% in size; also: potency is read from the fitted curve at half-maximal effect). The method in brief: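 Antagonist mode: compound-treated TSHR-expressing HEK293 cells were stimulated with 1.5 ng/mL TSH (final) in presence of Ro20-1724 for 30 min at RT. HTRF cAMP detection after 1 h; each compound tested at 15 concentrations, triplicate.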

For test [16], the target named is Estrogen receptor (Homo sapiens) (UniProt P03372). Put plainly: qHTS assay to identify small molecule agonists of the estrogen receptor alpha (ER-alpha) signaling pathway in the presence of an antagonist (AID 1259383; calls by dose curve; also: top concentration of the series differs between compounds; nearly all actives have a fitted effect of over 15% in size). The method in brief: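 Stably transfected VM7Luc4E2 reporter cells, kept 5 days in charcoal-stripped serum, received ICI-182,780 at 10.0nM final before compound addition. Following 22hr incubation at 37C and 5% CO2, luciferase signal was read by luminescence.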
Estrogen receptor (Homo sapiens), sequence (P03372 whole entry, looked up): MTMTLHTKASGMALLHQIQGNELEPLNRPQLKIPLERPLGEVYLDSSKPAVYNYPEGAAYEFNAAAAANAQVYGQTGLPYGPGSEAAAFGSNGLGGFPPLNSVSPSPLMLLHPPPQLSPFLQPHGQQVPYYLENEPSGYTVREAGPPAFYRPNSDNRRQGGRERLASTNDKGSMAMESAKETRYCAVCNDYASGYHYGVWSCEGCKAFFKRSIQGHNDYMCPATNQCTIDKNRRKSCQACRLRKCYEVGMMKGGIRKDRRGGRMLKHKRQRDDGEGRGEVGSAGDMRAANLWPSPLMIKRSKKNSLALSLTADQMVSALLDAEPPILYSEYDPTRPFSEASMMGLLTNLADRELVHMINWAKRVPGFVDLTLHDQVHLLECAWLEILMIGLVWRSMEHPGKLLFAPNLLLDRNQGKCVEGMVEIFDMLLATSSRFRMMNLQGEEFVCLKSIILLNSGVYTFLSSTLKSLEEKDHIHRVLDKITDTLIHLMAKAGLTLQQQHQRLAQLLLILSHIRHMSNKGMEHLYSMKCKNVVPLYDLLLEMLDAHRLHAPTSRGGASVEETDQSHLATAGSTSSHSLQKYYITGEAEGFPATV

Thyrotropin receptor (Homo sapiens), sequence (P16473 whole entry, looked up): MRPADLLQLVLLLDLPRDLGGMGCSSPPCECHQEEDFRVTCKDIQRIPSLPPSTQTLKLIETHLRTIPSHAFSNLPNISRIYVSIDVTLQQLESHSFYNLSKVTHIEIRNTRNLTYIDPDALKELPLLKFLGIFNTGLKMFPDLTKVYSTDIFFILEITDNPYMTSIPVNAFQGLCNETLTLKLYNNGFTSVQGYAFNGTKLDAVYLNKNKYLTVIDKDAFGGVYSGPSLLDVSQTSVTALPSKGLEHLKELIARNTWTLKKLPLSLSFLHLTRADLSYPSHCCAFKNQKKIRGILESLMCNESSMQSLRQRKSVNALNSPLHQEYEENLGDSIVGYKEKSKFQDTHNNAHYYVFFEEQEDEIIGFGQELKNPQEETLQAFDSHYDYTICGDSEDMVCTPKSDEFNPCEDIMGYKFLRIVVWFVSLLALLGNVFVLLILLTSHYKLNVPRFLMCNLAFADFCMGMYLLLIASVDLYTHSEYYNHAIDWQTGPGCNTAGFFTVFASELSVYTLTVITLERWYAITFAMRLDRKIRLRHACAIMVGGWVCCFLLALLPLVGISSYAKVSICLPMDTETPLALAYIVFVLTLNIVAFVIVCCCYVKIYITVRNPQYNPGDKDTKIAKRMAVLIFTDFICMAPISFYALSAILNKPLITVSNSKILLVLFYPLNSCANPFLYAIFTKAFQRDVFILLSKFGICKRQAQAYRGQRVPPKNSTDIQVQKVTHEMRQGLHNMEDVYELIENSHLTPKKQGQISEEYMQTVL
Estrogen receptor beta (Homo sapiens), sequence (Q92731 whole entry, looked up): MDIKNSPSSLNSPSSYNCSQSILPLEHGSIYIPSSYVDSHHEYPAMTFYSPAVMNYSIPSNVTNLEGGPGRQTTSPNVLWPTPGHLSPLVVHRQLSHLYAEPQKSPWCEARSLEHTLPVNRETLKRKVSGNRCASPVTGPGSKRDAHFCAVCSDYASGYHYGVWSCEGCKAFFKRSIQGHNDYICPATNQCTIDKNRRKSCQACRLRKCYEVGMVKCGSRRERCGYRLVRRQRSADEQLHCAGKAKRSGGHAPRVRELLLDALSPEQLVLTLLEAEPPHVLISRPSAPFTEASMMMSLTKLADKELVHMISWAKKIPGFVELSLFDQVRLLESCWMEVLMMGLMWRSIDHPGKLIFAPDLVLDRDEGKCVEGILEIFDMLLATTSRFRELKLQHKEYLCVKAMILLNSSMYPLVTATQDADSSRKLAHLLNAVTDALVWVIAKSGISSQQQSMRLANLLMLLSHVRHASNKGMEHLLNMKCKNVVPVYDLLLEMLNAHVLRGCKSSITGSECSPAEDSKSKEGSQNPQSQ

Regarding `CN(C)CCCN1c2ccccc2CCc2ccccc21`, the Potency entry in test [1], in test [2], in test [3], in [4], in [5] and in [6] was “inactive” each time. Also, the Potency entry in test [10] is “inactive”. Also, the Potency was 8.63 µM (active) and 4.73 µM (active) in [7]; 61.1 µM (active) in test [8]; 30.6 µM (active) and 23.7 µM (active) in [9].

As for `O=C1NCN(c2ccccc2)C12CCN(CCCC(c1ccc(F)cc1)c1ccc(F)cc1)CC2`, the Potency in test [1] was 29.8 µM (active); in test [12], 18.8 µM (active); in test [8] it was 29.8 µM (active); in [13], 26.6 µM (active). Further, the Potency result in [2], in test [3], in test [6], in test [11], in test [15] and in test [10] was “inactive” each time. In [14], the call was inactive.

As for `CCOC(=O)CN`, the Potency entry in [1], in test [2], in test [4], in [5], in test [6] and in test [7] was “inactive” each time. In addition, the Potency result in test [8], in [9], in test [13], in test [15] and in test [10] was “inactive” throughout. Moreover, the compound was called inactive in test [14].

As to `CCNc1nc(NC(C)CC)nc(OC)n1` (stereo not drawn), the Potency entry in [1], in test [2], in [3], in [4], in test [5] and in test [6] was “inactive” in each case. In addition, the Potency entry in test [8], in [9], in test [13], in test [15] and in test [10] was “inactive” throughout. In test [7], the Potency was 30.6 µM (active). The outcome in test [14] was inactive.

In the case of `O=C1NC2CCCCN2C12CCN(CCCN1c3ccccc3CCc3ccc(Cl)cc31)CC2` (stereo not drawn), the Potency in [1] was 26.6 µM (active); in test [4], 26.6 µM (active); in test [7], 21.1 µM (active); in test [12], 23.7 µM (active); in test [8], 26.6 µM (active); in [9], 26.6 µM (active). In [13], the Potency is 26.6 µM (active). Further, the Potency entry in [2], in test [6] and in test [16] was “inactive” throughout. In test [14], the call was inactive.

For the compound `C=CC(C)C#N` (stereo not drawn), the Potency result in test [1], in test [2], in test [4], in [5], in test [6] and in test [7] was “inactive” each time. In addition, the Potency result in [8], in [9], in test [13] and in test [10] was “inactive” each time.

As for `CCCCCCC(C)OC(=O)COc1nc(F)c(Cl)c(N)c1Cl` (stereo not drawn), the Potency entry in test [1], in [2], in [4], in [6], in [7] and in [8] was “inactive” throughout. Also, the Potency result in test [13], in [15] and in [10] was “inactive” throughout. Also, the Potency in test [9] is 68.6 µM (active). For the same compound, the call in [14] was inactive.

Consider `CC(C)(c1cc(Br)c(O)c(Br)c1)c1cc(Br)c(O)c(Br)c1`, for which the Potency entry in test [1], in [2], in test [3], in [4], in [6] and in test [8] was “inactive” each time. The Potency entry in test [15] and in test [10] was “inactive” each time. Further, the Potency in test [7] was 60.9 µM (active) and 64.9 µM (active); in test [9], 68.3 µM (active) and 68.4 µM (active); in [13], 68.4 µM (active). Moreover, the compound was classed as inactive in test [14].

On to `C=CC(=C)CCC=C(C)C`, for which the Potency result in test [1], in test [2], in [3], in [5], in test [6] and in test [7] was “inactive” each time. Further, the Potency result in test [11], in test [12], in test [8], in test [9], in test [13] and in [10] was “inactive” each time.

For `CCCCCCOc1cc(C)c(O)c(C)c1C`, the Potency entry in test [1], in test [2] and in [6] was “inactive” in each case. In addition, the Potency was 61.9 µM (active) in test [5]; 61.9 µM (active) in [7]; 55.1 µM (active) in [9]; 61.9 µM (active) in [13]; 55.1 µM (active) in test [15]. Further, the result in [14] was inactive.

For the compound `CC(C)(C)CC(C)(C)c1ccccc1O`, the Potency entry in [1], in test [2], in test [6], in test [8] and in test [15] was “inactive” throughout. Moreover, the Potency in [4] is 54.8 µM (active); in [5], 48.8 µM (active); in test [7], 27.4 µM (active); in test [9], 43.5 µM (active); in test [13], 61.4 µM (active); in [10], 61.4 µM (active). The result in test [14] was inactive.
